{"source": "PubChem BioAssay (EPA / NIEHS)", "key": {"[1]": {"biological_target": "Bile acid receptor (Homo sapiens) (UniProt Q96RI1)", "sequence (Q96RI1 whole entry, looked up, the tested form may be a part)": "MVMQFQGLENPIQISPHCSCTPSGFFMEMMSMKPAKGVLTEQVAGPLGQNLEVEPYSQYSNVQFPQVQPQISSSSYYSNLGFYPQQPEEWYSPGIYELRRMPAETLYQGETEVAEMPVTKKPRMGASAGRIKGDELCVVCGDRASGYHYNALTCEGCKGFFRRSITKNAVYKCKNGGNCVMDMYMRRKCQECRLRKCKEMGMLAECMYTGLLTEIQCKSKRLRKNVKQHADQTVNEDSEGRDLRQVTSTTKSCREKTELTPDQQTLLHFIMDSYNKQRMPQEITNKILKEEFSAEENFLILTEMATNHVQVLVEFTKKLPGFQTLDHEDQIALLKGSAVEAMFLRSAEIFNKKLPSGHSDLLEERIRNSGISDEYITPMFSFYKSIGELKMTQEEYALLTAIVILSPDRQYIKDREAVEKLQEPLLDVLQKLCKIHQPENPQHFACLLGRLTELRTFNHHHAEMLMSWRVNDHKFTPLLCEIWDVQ", "assay": "ATG_FXR_TRANS: Attagene TRANS-FACTORIAL HepG2 Assay for Farnesoid X Receptor (FXR) (AID 2282979);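 also: hits raise reporter mRNA above DMSO so AC50 marks FXR activation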", "conditions": "HepG2 Attagene TRANS FXR-GAL4 reporter transcription", "summary_of_the_method": "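HepG2 cells were transiently transfected with GAL4-UAS reporters driven by chimeric NR-Gal4 proteins and dosed for 24 h. Reporter mRNA was quantified by RT-PCR, fluorescent labelling, HpaI digestion and capillary electrophoresis, with gain of signal scored versus DMSO.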"}, "[2]": {"biological_target": "Oxysterols receptor LXR-alpha (Homo sapiens) (UniProt Q13133)", "sequence (Q13133 whole entry, looked up, the tested form may be a part)": "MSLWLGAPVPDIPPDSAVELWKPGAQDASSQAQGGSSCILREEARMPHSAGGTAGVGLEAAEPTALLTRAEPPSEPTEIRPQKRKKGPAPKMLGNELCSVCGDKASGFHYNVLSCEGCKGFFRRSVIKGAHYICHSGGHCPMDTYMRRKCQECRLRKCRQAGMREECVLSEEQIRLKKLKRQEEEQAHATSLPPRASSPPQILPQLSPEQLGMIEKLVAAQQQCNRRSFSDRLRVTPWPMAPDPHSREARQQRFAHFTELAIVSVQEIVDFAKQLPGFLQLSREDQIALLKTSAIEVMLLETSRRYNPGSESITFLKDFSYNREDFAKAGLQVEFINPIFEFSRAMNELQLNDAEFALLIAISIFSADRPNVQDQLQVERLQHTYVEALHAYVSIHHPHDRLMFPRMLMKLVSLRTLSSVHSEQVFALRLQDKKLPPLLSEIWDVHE", "assay": "ATG_LXRa_TRANS: Attagene TRANS-FACTORIAL HepG2 Assay for human Liver X Receptor alpha (LXRa) (AID 2282980)", "conditions": "HepG2 Attagene TRANS reporter, LXRa transactivation", "summary_of_the_method": "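HepG2 cells transiently transfected with GAL4-UAS reporter units for chimeric NR-Gal4 proteins, exposed to chemicals for 24 h. Reporter mRNA quantified by RT-PCR and capillary electrophoresis; gain of signal fitted relative to DMSO.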"}, "[3]": {"biological_target": "Hepatocyte nuclear factor 4-alpha (Homo sapiens) (UniProt P41235)", "sequence (P41235 whole entry, looked up, the tested form may be a part)": "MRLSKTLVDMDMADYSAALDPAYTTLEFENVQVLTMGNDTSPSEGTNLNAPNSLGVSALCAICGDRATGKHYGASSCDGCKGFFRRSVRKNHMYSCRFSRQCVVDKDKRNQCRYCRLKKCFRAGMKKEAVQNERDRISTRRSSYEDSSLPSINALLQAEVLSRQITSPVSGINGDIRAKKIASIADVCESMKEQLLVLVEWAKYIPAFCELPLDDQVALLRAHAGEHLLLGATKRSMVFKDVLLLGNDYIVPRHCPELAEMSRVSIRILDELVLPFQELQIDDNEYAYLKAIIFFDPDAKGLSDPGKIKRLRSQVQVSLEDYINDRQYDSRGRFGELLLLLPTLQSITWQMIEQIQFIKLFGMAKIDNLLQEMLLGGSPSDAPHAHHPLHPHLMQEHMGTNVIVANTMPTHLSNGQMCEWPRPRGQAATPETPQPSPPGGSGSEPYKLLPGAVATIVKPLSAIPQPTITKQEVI", "assay": "ATG_HNF4a_TRANS: Attagene TRANS-FACTORIAL HepG2 Assay for human Hepatocyte Nuclear Factor 4 alpha (HNF4a) (AID 2282982)", "conditions": "HepG2 HNF4a transactivation reporter, mRNA readout", "summary_of_the_method": "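HepG2 cells transiently transfected with HNF4a-Gal4 chimera and GAL4-UAS reporter units, dosed for 24 h. Reporter mRNA measured by RT-PCR, fluorescent primer extension and capillary electrophoresis; gain-of-signal fitted relative to DMSO.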"}, "[4]": {"assay": "ATG_M_06_TRANS: Attagene TRANS-FACTORIAL HepG2 Assay for M06 Transcription Factor (Internal Marker) (AID 2282983)", "conditions": "HepG2 Attagene TRANS M06 internal marker reporter", "summary_of_the_method": "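HepG2 cells transiently transfected with GAL4-UAS multiple reporter units, dosed 24 h. Reporter RNA reverse-transcribed, PCR-amplified, 6-FAM-labeled, HpaI-digested and quantified by capillary electrophoresis; this internal-marker signal fitted upward relative to DMSO.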"}, "[5]": {"assay": "ATG_M_32_TRANS: Attagene TRANS-FACTORIAL HepG2 Assay for M32 Transcription Factor (Internal Marker) (AID 2282984)", "conditions": "HepG2 Attagene TRANS M32 internal marker reporter", "summary_of_the_method": "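HepG2 cells transiently transfected with GAL4-UAS reporter units, dosed for 24 hours. Reporter mRNA quantified by RT-PCR, 6-FAM labelling, HpaI digestion and capillary electrophoresis; internal-marker signal fitted upward relative to DMSO.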"}, "[6]": {"biological_target": "Nuclear receptor subfamily 4 group A member 2 (Homo sapiens) (UniProt P43354)", "sequence (P43354 whole entry, looked up, the tested form may be a part)": "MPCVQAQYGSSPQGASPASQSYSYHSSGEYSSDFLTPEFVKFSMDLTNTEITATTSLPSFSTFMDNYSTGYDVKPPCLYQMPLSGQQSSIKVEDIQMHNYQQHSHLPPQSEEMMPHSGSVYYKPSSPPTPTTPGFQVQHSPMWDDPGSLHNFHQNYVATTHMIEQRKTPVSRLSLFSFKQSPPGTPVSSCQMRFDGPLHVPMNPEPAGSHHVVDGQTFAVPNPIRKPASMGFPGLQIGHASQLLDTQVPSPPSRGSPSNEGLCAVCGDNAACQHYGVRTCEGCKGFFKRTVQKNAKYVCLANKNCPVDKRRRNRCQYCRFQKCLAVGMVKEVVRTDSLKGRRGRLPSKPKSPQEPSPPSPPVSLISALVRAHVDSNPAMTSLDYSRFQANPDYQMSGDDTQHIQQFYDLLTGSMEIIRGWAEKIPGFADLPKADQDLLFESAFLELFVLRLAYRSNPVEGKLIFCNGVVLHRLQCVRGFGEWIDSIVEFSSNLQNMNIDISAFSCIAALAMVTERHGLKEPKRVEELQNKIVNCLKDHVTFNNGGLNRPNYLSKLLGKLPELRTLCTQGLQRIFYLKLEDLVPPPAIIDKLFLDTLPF", "assay": "ATG_NURR1_TRANS: Attagene TRANS-FACTORIAL HepG2 Assay for human Nuclear Receptor Related Protein 1 (NURR1) (AID 2282985)", "conditions": "HepG2 Attagene TRANS reporter, mRNA readout", "summary_of_the_method": "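HepG2 cells transiently transfected with NURR1-Gal4 chimera and GAL4-UAS reporter units; after 24 hr compound exposure, reporter mRNA quantified by RT-PCR and capillary electrophoresis; gain of signal fitted against DMSO.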"}, "[7]": {"biological_target": "Transcriptional activator Myb (Homo sapiens) (UniProt P10242)", "sequence (P10242 whole entry, looked up)": "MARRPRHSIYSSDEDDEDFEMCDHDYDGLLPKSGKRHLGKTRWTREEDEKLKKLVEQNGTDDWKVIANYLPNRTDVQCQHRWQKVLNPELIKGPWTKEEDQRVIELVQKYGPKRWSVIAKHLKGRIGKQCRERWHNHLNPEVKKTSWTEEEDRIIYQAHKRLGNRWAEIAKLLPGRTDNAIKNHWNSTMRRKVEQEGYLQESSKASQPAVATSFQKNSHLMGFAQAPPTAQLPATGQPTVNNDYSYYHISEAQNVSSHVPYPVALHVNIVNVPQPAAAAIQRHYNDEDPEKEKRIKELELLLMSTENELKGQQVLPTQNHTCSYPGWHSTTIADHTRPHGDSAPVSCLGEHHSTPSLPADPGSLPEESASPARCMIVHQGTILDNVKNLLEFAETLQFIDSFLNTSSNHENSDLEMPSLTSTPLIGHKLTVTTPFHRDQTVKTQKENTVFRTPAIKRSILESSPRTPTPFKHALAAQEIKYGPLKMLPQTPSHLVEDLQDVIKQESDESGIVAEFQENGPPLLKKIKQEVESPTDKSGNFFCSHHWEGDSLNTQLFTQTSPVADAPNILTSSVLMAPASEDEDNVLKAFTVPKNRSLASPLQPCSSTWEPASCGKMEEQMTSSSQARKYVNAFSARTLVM", "assay": "ATG_Myb_CIS: Attagene CIS-FACTORIAL HepG2 Assay for human Myeloblastosis (Myb) Proto-Oncogene Transcription Factor (AID 2282986; active = hit-call score of the fitted dose curve at least 0.9, where 1 is the maximum; inactive = score below 0.9)", "conditions": "HepG2 Attagene CIS-FACTORIAL Myb reporter transcription; actives raise or lower the signal", "summary_of_the_method": "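Steps: transfect HepG2 with cis-regulated reporter units; dose with chemical for 24 h; isolate RNA, reverse-transcribe, PCR-amplify and FAM-label reporter sequences; digest with HpaI; resolve by capillary electrophoresis. Activity fitted in both directions relative to DMSO.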"}, "[8]": {"biological_target": "Nuclear respiratory factor 1 (Homo sapiens) (UniProt Q16656)", "sequence (Q16656 whole entry, looked up, the tested form may be a part)": "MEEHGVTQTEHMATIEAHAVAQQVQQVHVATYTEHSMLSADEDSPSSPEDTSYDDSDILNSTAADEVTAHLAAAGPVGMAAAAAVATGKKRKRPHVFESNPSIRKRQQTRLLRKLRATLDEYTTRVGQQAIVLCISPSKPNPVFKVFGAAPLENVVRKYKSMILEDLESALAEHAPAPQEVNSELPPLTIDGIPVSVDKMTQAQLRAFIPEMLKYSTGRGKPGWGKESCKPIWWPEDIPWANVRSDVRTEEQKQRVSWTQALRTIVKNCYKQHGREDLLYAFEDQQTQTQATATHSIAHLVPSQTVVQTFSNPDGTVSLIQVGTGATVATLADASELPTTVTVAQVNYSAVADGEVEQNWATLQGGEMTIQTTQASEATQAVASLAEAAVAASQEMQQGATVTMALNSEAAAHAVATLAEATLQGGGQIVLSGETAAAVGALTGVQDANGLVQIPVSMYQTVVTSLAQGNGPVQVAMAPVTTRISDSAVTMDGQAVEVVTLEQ", "assay": "ATG_NRF1_CIS: Attagene CIS-FACTORIAL HepG2 Assay for human Nuclear Respiratory Factor 1 (NRF1) Orphan Gene (AID 2282987; active = hit-call score of the fitted dose curve at least 0.9, where 1 is the maximum; inactive = score below 0.9)", "conditions": "HepG2 NRF1 cis-element reporter, Attagene multiplex; actives raise or lower the signal", "summary_of_the_method": "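Fluorescence intensity of labelled reporter cDNA fragments, resolved by capillary electrophoresis, served as readout for NRF1 cis-element activity. Transiently transfected HepG2 cells were dosed for 24 hours; activity in either direction was fitted against DMSO negative control.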"}, "[9]": {"biological_target": "Oxysterols receptor LXR-beta (Homo sapiens) (UniProt P55055)", "sequence (P55055 whole entry, looked up, the tested form may be a part)": "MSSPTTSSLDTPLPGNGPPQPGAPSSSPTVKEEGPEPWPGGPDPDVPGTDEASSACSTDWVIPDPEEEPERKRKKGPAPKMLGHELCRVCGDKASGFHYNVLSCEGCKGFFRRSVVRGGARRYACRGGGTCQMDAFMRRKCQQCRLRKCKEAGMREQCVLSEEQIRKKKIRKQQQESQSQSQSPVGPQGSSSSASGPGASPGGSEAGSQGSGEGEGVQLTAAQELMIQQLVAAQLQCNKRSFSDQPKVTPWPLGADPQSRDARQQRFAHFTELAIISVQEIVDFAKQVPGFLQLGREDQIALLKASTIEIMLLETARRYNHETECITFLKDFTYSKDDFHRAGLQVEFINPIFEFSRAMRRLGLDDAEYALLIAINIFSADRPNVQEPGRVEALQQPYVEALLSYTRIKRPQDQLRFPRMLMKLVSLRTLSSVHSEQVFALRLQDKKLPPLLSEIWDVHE", "assay": "ATG_LXRb_TRANS: Attagene TRANS-FACTORIAL HepG2 Assay for human Liver X Receptor beta (LXRb) (AID 2282981)", "conditions": "HepG2 Attagene TRANS GAL4-LXRb reporter, mRNA", "summary_of_the_method": "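HepG2 cells transiently transfected with GAL4-UAS reporter units for chimeric NR-Gal4 proteins, dosed for 24 h. Reporter transcripts measured by RT-PCR and capillary electrophoresis; gain-of-signal fitting relative to DMSO.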"}}, "note": "Records with an inconclusive call do not appear. The source made the active and inactive calls. The calls were made as follows, unless noted: active = hit-call score of the fitted dose curve at least 0.9, where 1 is the maximum; inconclusive = response in the unintended direction; inactive = score below 0.9.", "data": [{"smiles": "C=COC(=O)C(C)(C)CCCCCC", "values": [{"measurement": "outcome", "setting": "[1]", "result": "inactive"}, {"measurement": "outcome", "setting": "[2]", "result": "inactive"}, {"measurement": "outcome", "setting": "[3]", "result": "inactive"}, {"measurement": "outcome", "setting": "[4]", "result": "inactive"}, {"measurement": "outcome", "setting": "[5]", "result": "inactive"}, {"measurement": "outcome", "setting": "[6]", "result": "inactive"}, {"measurement": "outcome", "setting": "[7]", "result": "inactive"}, {"measurement": "outcome", "setting": "[8]", "result": "inactive"}]}, {"smiles": "Cc1ccccc1C(OCCN(C)C)c1ccccc1", "note": "(configuration not stated)", "values": [{"measurement": "outcome", "setting": "[1]", "result": "inactive"}, {"measurement": "outcome", "setting": "[2]", "result": "inactive"}, {"measurement": "outcome", "setting": "[4]", "result": "inactive"}, {"measurement": "outcome", "setting": "[5]", "result": "inactive"}, {"measurement": "outcome", "setting": "[6]", "result": "inactive"}, {"measurement": "outcome", "setting": "[8]", "result": "inactive"}]}, {"smiles": "CCCCc1oc2ccccc2c1C(=O)c1cc(I)c(OCCN(CC)CC)c(I)c1", "values": [{"measurement": "outcome", "setting": "[1]", "result": "inactive"}, {"measurement": "outcome", "setting": "[2]", "result": "inactive"}, {"measurement": "outcome", "setting": "[9]", "result": "inactive"}, {"measurement": "outcome", "setting": "[5]", "result": "inactive"}, {"measurement": "outcome", "setting": "[7]", "result": "inactive"}]}, {"smiles": "O=C(OC(=O)C(F)(F)C(F)(F)F)C(F)(F)C(F)(F)F", "values": [{"measurement": "outcome", "setting": "[1]", "result": "inactive"}, {"measurement": "outcome", "setting": "[2]", "result": "inactive"}, {"measurement": "outcome", "setting": "[3]", "result": "inactive"}, {"measurement": "outcome", "setting": "[7]", "result": "inactive"}, {"measurement": "outcome", "setting": "[8]", "result": "inactive"}]}, {"smiles": "Cc1ccc2ccc3ccc(C)cc3c2c1", "values": [{"measurement": "outcome", "setting": "[1]", "result": "inactive"}, {"measurement": "outcome", "setting": "[9]", "result": "inactive"}, {"measurement": "outcome", "setting": "[3]", "result": "inactive"}, {"measurement": "outcome", "setting": "[4]", "result": "inactive"}, {"measurement": "outcome", "setting": "[6]", "result": "inactive"}, {"measurement": "outcome", "setting": "[7]", "result": "inactive"}, {"measurement": "outcome", "setting": "[8]", "result": "inactive"}]}, {"smiles": "C=CC(=O)OCCC(F)(F)C(F)(F)C(F)(F)C(F)(F)C(F)(F)C(F)(F)F", "values": [{"measurement": "outcome", "setting": "[1]", "result": "inactive"}, {"measurement": "outcome", "setting": "[2]", "result": "inactive"}, {"measurement": "outcome", "setting": "[4]", "result": "inactive"}, {"measurement": "outcome", "setting": "[6]", "result": "inactive"}, {"measurement": "outcome", "setting": "[7]", "result": "inactive"}, {"measurement": "outcome", "setting": "[8]", "result": "inactive"}]}, {"smiles": "C/C=C/C(=O)C1=C(C)CCCC1(C)C", "values": [{"measurement": "outcome", "setting": "[1]", "result": "inactive"}, {"measurement": "outcome", "setting": "[2]", "result": "inactive"}, {"measurement": "AC50", "setting": "[3]", "result": "159 µM (active)"}, {"measurement": "outcome", "setting": "[4]", "result": "inactive"}, {"measurement": "AC50", "setting": "[6]", "result": "152 µM (active)"}, {"measurement": "outcome", "setting": "[7]", "result": "inactive"}, {"measurement": "outcome", "setting": "[8]", "result": "inactive"}]}, {"smiles": "NCc1cccc(CN)c1", "values": [{"measurement": "outcome", "setting": "[1]", "result": "inactive"}, {"measurement": "outcome", "setting": "[2]", "result": "inactive"}, {"measurement": "outcome", "setting": "[4]", "result": "inactive"}, {"measurement": "outcome", "setting": "[6]", "result": "inactive"}, {"measurement": "outcome", "setting": "[8]", "result": "inactive"}]}, {"smiles": "CCOC(=O)CN[C@@H](C(=O)N1CC[C@H]1C(=O)NCc1ccc(/C(N)=N/O)cc1)C1CCCCC1", "values": [{"measurement": "outcome", "setting": "[1]", "result": "inactive"}, {"measurement": "outcome", "setting": "[9]", "result": "inactive"}, {"measurement": "outcome", "setting": "[3]", "result": "inactive"}, {"measurement": "outcome", "setting": "[4]", "result": "inactive"}, {"measurement": "AC50", "setting": "[6]", "result": "3.99 µM (active)"}, {"measurement": "outcome", "setting": "[7]", "result": "inactive"}, {"measurement": "outcome", "setting": "[8]", "result": "inactive"}]}, {"smiles": "CCN(CCC#N)c1ccccc1", "values": [{"measurement": "outcome", "setting": "[1]", "result": "inactive"}, {"measurement": "outcome", "setting": "[2]", "result": "inactive"}, {"measurement": "outcome", "setting": "[4]", "result": "inactive"}, {"measurement": "outcome", "setting": "[5]", "result": "inactive"}, {"measurement": "outcome", "setting": "[6]", "result": "inactive"}, {"measurement": "outcome", "setting": "[7]", "result": "inactive"}, {"measurement": "outcome", "setting": "[8]", "result": "inactive"}]}, {"smiles": "C=CC(C)(CCC=C(C)C)OC(C)=O", "note": "(configuration not stated)", "values": [{"measurement": "outcome", "setting": "[1]", "result": "inactive"}, {"measurement": "outcome", "setting": "[2]", "result": "inactive"}, {"measurement": "outcome", "setting": "[9]", "result": "inactive"}, {"measurement": "outcome", "setting": "[5]", "result": "inactive"}, {"measurement": "outcome", "setting": "[6]", "result": "inactive"}, {"measurement": "outcome", "setting": "[7]", "result": "inactive"}, {"measurement": "outcome", "setting": "[8]", "result": "inactive"}]}, {"smiles": "CCCCCCCCC1CCC(=O)O1", "note": "(configuration not stated)", "values": [{"measurement": "outcome", "setting": "[1]", "result": "inactive"}, {"measurement": "outcome", "setting": "[2]", "result": "inactive"}, {"measurement": "outcome", "setting": "[4]", "result": "inactive"}, {"measurement": "outcome", "setting": "[5]", "result": "inactive"}, {"measurement": "outcome", "setting": "[8]", "result": "inactive"}]}, {"smiles": "O=S(=O)(O)C(F)(F)C(F)(F)C(F)(F)C(F)(F)C(F)(F)C(F)(F)C(F)(F)C(F)(F)C(F)(F)C(F)(F)F", "values": [{"measurement": "outcome", "setting": "[1]", "result": "inactive"}, {"measurement": "outcome", "setting": "[2]", "result": "inactive"}, {"measurement": "outcome", "setting": "[3]", "result": "inactive"}, {"measurement": "outcome", "setting": "[4]", "result": "inactive"}, {"measurement": "outcome", "setting": "[5]", "result": "inactive"}, {"measurement": "outcome", "setting": "[6]", "result": "inactive"}, {"measurement": "outcome", "setting": "[7]", "result": "inactive"}, {"measurement": "outcome", "setting": "[8]", "result": "inactive"}]}, {"smiles": "C=CCOCC(CO)(CO)CO", "values": [{"measurement": "outcome", "setting": "[1]", "result": "inactive"}, {"measurement": "outcome", "setting": "[2]", "result": "inactive"}, {"measurement": "outcome", "setting": "[3]", "result": "inactive"}, {"measurement": "outcome", "setting": "[4]", "result": "inactive"}, {"measurement": "outcome", "setting": "[5]", "result": "inactive"}, {"measurement": "outcome", "setting": "[6]", "result": "inactive"}, {"measurement": "outcome", "setting": "[8]", "result": "inactive"}]}, {"smiles": "COc1cc(OC)nc(NC(=O)NS(=O)(=O)Nc2ccccc2C(=O)N(C)C)n1", "values": [{"measurement": "outcome", "setting": "[1]", "result": "inactive"}, {"measurement": "outcome", "setting": "[9]", "result": "inactive"}, {"measurement": "outcome", "setting": "[3]", "result": "inactive"}, {"measurement": "outcome", "setting": "[4]", "result": "inactive"}, {"measurement": "outcome", "setting": "[6]", "result": "inactive"}, {"measurement": "outcome", "setting": "[7]", "result": "inactive"}, {"measurement": "outcome", "setting": "[8]", "result": "inactive"}]}]}
